ChEMBL document CHEMBL1961873, “Compounds: GSK PKIS; Assays: Nanosyn kinase panel” (2012)
Where “and” joins values, the source holds several entries; their conditions need not be identical. Equal values may be shown once.

target: Sphingosine kinase 1 (Homo sapiens) (UniProt Q9NYA1); details: at 1 µM;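 further: mean SPHK1 inhibition value reported from the GSK PKIS kinase panel screen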
Sequence (Q9NYA1 whole entry): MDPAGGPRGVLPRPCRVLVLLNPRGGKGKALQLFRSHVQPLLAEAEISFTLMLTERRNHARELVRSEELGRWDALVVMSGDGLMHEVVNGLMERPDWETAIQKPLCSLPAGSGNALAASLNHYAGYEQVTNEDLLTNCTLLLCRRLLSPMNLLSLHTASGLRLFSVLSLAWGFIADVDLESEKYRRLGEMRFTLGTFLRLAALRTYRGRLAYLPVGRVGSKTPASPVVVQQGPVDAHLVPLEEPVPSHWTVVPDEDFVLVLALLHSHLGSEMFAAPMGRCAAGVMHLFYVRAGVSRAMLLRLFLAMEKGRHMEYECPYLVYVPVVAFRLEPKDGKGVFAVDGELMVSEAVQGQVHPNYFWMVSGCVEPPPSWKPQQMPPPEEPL

| Structure (SMILES) | inhibition |
| --- | --- |
| Cc1ccc(-c2cc3c(NC(=O)C4CC4)ncnc3o2)cc1 | -8.41% |
| Nc1nccc(-c2c(-c3ccc(F)cc3)ncn2C2CCNCC2)n1 | 5.1% and -0.03% |
| CS(=O)(=O)Nc1ccc(-c2ccc3c(NC(=O)C4CC4)n[nH]c3c2)cc1 | -3.21% |
| Cn1c(-c2nonc2N)nc2cnccc21 | 3.87% |
| Cc1cc(O)cc(C)c1/C=C/c1cncc(C(N)=O)c1 | -2.84% |
| CNC(=O)c1sc(-n2cnc3cc(OC)c(OC)cc32)cc1OCc1ccccc1C(F)(F)F | -2.69% |
| COC(=O)Nc1nc2ccc(Oc3ccc(NC(=O)Nc4cc(C(F)(F)F)ccc4F)cc3)cc2s1 | -3.33% |
| COc1cc2c(cc1Nc1nc(Nc3cccc(F)c3C(N)=O)c3cc[nH]c3n1)N(C(=O)CN1CCN(C(C)C)CC1)CC2 | 1.21% |
| CS(=O)(=O)CCNCc1ccoc1-c1ccc2ncnc(Nc3ccc(OCc4ccccc4)cc3)c2c1 | 5.32% |
| O=C(O[C@H]1CN[C@H](C#Cc2cc3ncnc(Nc4ccc5c(cnn5Cc5ccccc5)c4)c3s2)C1)N1CCOCC1 | -0.72% |
| COc1c(C(N)=O)cc(-c2ccc(Cl)cc2)cc1-c1ccc(S(N)(=O)=O)cc1 | 0.21% |
| CCS(=O)(=O)c1ccc(OC)c(Nc2ncc(-c3cccc(C(C)=O)c3)o2)c1 | -2.18% |
| CNC(=O)c1ncccc1Nc1nc(Nc2cc3c(cc2OC)CCCN3C(=O)CN(C)C)nc2[nH]ccc12 | -0.03% |
| CC(C)c1ccc(-c2cc(-c3c[nH]nc3-c3ccccn3)ccn2)cc1 | -1.66% |
| Fc1cccc(COc2ccc(Nc3ncncc3C#Cc3ccccc3)cc2Cl)c1 | -2.79% |
| FC(F)(F)CNc1nccc(-c2cnn3ncccc23)n1 | -0.16% |

| Structure (SMILES) | inhibition |
| --- | --- |
| CN1CCC(C(=O)Nc2n[nH]c3nc(-c4ccc(O)cc4)c(Br)cc23)CC1 | 0.24% and -1.35% |
| CS(=O)(=O)CCNCc1ccc(-c2ccc3ncnc(Nc4ccc(OCc5ccccc5)cc4)c3c2)o1 | -3.83% |
| O=C1Nc2ccccc2/C1=C1\CCc2cc(O)ccc21 | -8.14% |
| CNC(=O)c1cncc(/C=C/c2ccccc2C)c1 | 1.15% |
| NC(=O)c1ccc2c(-c3ccnc(NCCCO)n3)c(-c3ccc(F)cc3)nn2c1 | -1.09% |
| N#Cc1cccc(Nc2ncc(-c3ccccc3)o2)c1 | -2.86% |
| CN1CCN(Cc2ccc(-c3cc4ncnc(Nc5ccc(OCc6cccc(F)c6)c(Cl)c5)c4s3)o2)CC1 | 3.16% and -4.57% |
| NS(=O)(=O)c1cccc(N/C=C2\C(=O)Nc3ccccc32)c1 | -0.2% |
| COc1ccc(Nc2ncc(-c3ccccc3)o2)cc1OC | 2.47% |
| CCn1c(-c2nonc2N)nc2cncc(C(=O)NCCNC)c21 | -1.79% |
| NS(=O)(=O)c1ccc(N/N=C2\C(=O)Nc3cccc(CCc4ccncc4)c32)cc1 | 3.16% |
| c1ccc(-c2n[nH]cc2-c2ccnc(-c3ccc(OCCn4ccnc4)cc3)c2)nc1 | -1.64% |
| c1cnn2ncc(-c3ccnc(NCCCN4CCOCC4)n3)c2c1 | -3.67% |
| CCN1CCC(C(=O)Nc2n[nH]c3nnc(-c4cccc(F)c4F)cc23)CC1 | 4.91% |
| O=C(Nc1n[nH]c2nnc(-c3cccnc3)cc12)C1CC1 | -2.26% |

target: T1, Sphingosine kinase 2 (Homo sapiens) (UniProt Q9NRA0); details: at 0.1 µM;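 further: values reported as mean percent inhibition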
T1 sequence (whole entry): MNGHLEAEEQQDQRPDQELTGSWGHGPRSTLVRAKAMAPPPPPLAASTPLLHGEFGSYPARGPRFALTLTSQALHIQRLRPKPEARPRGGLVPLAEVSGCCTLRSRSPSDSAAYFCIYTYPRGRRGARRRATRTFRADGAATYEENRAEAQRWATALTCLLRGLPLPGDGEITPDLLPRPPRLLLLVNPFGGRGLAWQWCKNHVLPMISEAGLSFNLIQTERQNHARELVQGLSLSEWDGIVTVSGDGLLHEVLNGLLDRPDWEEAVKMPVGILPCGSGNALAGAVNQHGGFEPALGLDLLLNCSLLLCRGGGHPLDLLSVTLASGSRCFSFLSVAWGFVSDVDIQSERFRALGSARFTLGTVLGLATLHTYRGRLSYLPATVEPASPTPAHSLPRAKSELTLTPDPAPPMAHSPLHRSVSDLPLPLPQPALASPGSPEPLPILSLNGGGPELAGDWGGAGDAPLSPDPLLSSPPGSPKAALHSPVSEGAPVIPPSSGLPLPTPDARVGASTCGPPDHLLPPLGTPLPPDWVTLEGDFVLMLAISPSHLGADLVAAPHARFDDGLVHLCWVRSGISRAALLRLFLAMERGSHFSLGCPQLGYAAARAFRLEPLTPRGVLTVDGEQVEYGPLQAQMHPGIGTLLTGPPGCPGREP

| Structure (SMILES) | inhibition |
| --- | --- |
| Cc1ccc(-c2cc3c(NC(=O)C4CC4)ncnc3o2)cc1 | -0.23% |
| Nc1nccc(-c2c(-c3ccc(F)cc3)ncn2C2CCNCC2)n1 | 0.57% and 0.62% |
| CS(=O)(=O)Nc1ccc(-c2ccc3c(NC(=O)C4CC4)n[nH]c3c2)cc1 | 1.2% |
| Cn1c(-c2nonc2N)nc2cnccc21 | 2.29% |
| Cc1cc(O)cc(C)c1/C=C/c1cncc(C(N)=O)c1 | 0.32% |
| CNC(=O)c1sc(-n2cnc3cc(OC)c(OC)cc32)cc1OCc1ccccc1C(F)(F)F | -1.57% |
| COC(=O)Nc1nc2ccc(Oc3ccc(NC(=O)Nc4cc(C(F)(F)F)ccc4F)cc3)cc2s1 | 0.51% |
| COc1cc2c(cc1Nc1nc(Nc3cccc(F)c3C(N)=O)c3cc[nH]c3n1)N(C(=O)CN1CCN(C(C)C)CC1)CC2 | -0.45% |
| CS(=O)(=O)CCNCc1ccoc1-c1ccc2ncnc(Nc3ccc(OCc4ccccc4)cc3)c2c1 | 1.37% |
| O=C(O[C@H]1CN[C@H](C#Cc2cc3ncnc(Nc4ccc5c(cnn5Cc5ccccc5)c4)c3s2)C1)N1CCOCC1 | 0.71% |
| COc1c(C(N)=O)cc(-c2ccc(Cl)cc2)cc1-c1ccc(S(N)(=O)=O)cc1 | -0.78% |
| CCS(=O)(=O)c1ccc(OC)c(Nc2ncc(-c3cccc(C(C)=O)c3)o2)c1 | 0.25% |
| CNC(=O)c1ncccc1Nc1nc(Nc2cc3c(cc2OC)CCCN3C(=O)CN(C)C)nc2[nH]ccc12 | -0.11% |
| CC(C)c1ccc(-c2cc(-c3c[nH]nc3-c3ccccn3)ccn2)cc1 | -0.31% |
| Fc1cccc(COc2ccc(Nc3ncncc3C#Cc3ccccc3)cc2Cl)c1 | -1.37% |
| FC(F)(F)CNc1nccc(-c2cnn3ncccc23)n1 | -1.21% |

| Structure (SMILES) | inhibition |
| --- | --- |
| CN1CCC(C(=O)Nc2n[nH]c3nc(-c4ccc(O)cc4)c(Br)cc23)CC1 | 0.67% and 1.32% |
| CS(=O)(=O)CCNCc1ccc(-c2ccc3ncnc(Nc4ccc(OCc5ccccc5)cc4)c3c2)o1 | -0.85% |
| O=C1Nc2ccccc2/C1=C1\CCc2cc(O)ccc21 | -0.36% |
| CNC(=O)c1cncc(/C=C/c2ccccc2C)c1 | 0% |
| NC(=O)c1ccc2c(-c3ccnc(NCCCO)n3)c(-c3ccc(F)cc3)nn2c1 | 0.78% |
| N#Cc1cccc(Nc2ncc(-c3ccccc3)o2)c1 | 0.09% |
| CN1CCN(Cc2ccc(-c3cc4ncnc(Nc5ccc(OCc6cccc(F)c6)c(Cl)c5)c4s3)o2)CC1 | 0.42% and -0.46% |
| NS(=O)(=O)c1cccc(N/C=C2\C(=O)Nc3ccccc32)c1 | 0.81% |
| COc1ccc(Nc2ncc(-c3ccccc3)o2)cc1OC | -0.42% |
| CCn1c(-c2nonc2N)nc2cncc(C(=O)NCCNC)c21 | -0.3% |
| NS(=O)(=O)c1ccc(N/N=C2\C(=O)Nc3cccc(CCc4ccncc4)c32)cc1 | 0% |
| c1ccc(-c2n[nH]cc2-c2ccnc(-c3ccc(OCCn4ccnc4)cc3)c2)nc1 | -0.27% |
| c1cnn2ncc(-c3ccnc(NCCCN4CCOCC4)n3)c2c1 | 2.35% |
| CCN1CCC(C(=O)Nc2n[nH]c3nnc(-c4cccc(F)c4F)cc23)CC1 | -2.69% |
| O=C(Nc1n[nH]c2nnc(-c3cccnc3)cc12)C1CC1 | -0.36% |
